Values without a mark were called inactive. Activity calls are given as the source filed them. Calls come from the whole dose curve; as a rule, active = well fitted curve in the direction sought with a large enough effect; inconclusive = small, poorly fitted or top-dose-only effect, or another doubt; inactive = no such curve, though single readings can be large or run the other way. Bridge positions count the residues as written; N and C are the ends. Square brackets hold non-standard residues; d marks the D form. Side chains are listed from the residue outwards. Peptide text beside a SMILES is read from it. * marks the point of attachment. Phg(4-OMe) = COc1ccc([C@H](N)C(=O)O)cc1; d(aIle) = CC[C@H](C)[C@@H](N)C(=O)O; d(aThr) = C[C@@H](O)[C@@H](N)C(=O)O; NMeF = CN[C@@H](Cc1ccccc1)C(=O)O; Isobutyryl = CC(C)C(=O)*

The values that follow come from PubChem BioAssay (NCATS).
Potency is the fitted concentration of half-maximal effect.

Chain of Luciferin 4-monooxygenase (Photinus pyralis) (P08659 whole entry, looked up): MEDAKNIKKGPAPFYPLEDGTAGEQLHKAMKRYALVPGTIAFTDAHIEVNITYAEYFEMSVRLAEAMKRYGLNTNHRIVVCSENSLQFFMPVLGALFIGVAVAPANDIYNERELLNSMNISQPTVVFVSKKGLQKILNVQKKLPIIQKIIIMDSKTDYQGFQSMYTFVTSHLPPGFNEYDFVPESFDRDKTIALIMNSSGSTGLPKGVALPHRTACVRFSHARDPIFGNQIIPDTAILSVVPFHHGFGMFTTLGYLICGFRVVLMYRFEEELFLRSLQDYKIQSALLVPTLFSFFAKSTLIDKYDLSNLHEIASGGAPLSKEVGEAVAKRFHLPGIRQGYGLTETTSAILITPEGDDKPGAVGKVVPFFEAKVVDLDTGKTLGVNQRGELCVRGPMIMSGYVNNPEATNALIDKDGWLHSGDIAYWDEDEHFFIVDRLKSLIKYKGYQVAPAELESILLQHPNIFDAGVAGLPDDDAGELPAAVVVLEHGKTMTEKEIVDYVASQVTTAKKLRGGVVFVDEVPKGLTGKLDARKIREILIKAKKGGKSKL

The assay has as its target Luciferin 4-monooxygenase (Photinus pyralis) (UniProt P08659). The assay is described as follows: Firefly luciferase counterscreen qHTS: Assay Interference Panel against the NCATS CANVASS Library (AID 1347363). For activity change, negative = inhibition: 0% is about no effect. As to conditions: purified firefly luciferase, luminescence inhibition, 5 min; series mostly up to 57.5 µM; activity change, negative = inhibition: at the top concentration. An excerpt: Natural products and their derivatives continue to be wellsprings of nascent therapeutic potential. However, many laboratories have limited resources for biological evaluation, leaving their previously isolated or synthesized compounds largely or completely untested. To address this issue, the Canvass library of natural products was assembled (https://tripod.nih.gov/canvass), in collaboration with academic and industry researchers, for quantitative high-throughput screening (qHTS) across a diverse set of cell-based and biochemical assays. The pure (>85% purity by liquid chromatography/mass spectrometry [LC/MS]) Canvass library of 346 natural products were submitted by 45 academic laboratories and companies around the world. We collected pure natural products to circumvent deconvolution and structure elucidation due to time and resource limitations. The library was formatted into 1536-well plates and evaluated in 50 qHTS (in an 11-pnt concentration series) bioassays with broad scope of disease-relevant mechanisms. The resulting data set from 50 different assays was then systematically analyzed to identify overall trends and specific natural products with interesting biological activities. Reported herein are the results of each individual qHTS and their corresponding assay protocol. This assay determines potential interactions with a common luminescent coupling enzyme, P. pyralis (firefly) luciferase, to identify possible false positives in future assays. The assay measures the relative levels of luminescence, to identify compounds that inhibit the activity of luciferase. National Center for Advancing Translational Sciences (NCATS), Rockville, MD National Institute of Health (NIH), Bethesda, Maryland
Luciferase Interference counterscreen protocol 1. In a 1536 well, black solid bottom, medium binding plates (Corning 7494), 3 uL of (1x) 50 mM Tris Acetate substrate solution containing 13.3 mM Mg-Acetate, 0.013 mM D-Luciferin, 0.013 mM ATP, 0.013% Tween-20, 0.067% BSA was dispensed into columns 1 to 48, rows 1 to 32 using the Bioraptr dispenser. 2. Compounds were pin transferred (~23 nL volume) via Wako Pin-tool (Wako Automation, Richmond VA) equipped with a 1536 pin head. The assay plates were treated with compounds in a concentration series with a final concentration range of 0.2 nM to 128 uM. 3. PTC124 was used as a control (25 uM, n = 32, column 2, row 1-32) at a final concentration of 142.9 nM and was pin transferred via Wako Pin-tool equipped with a 1536 pin head. 4. The assay plates were incubated in the dark for 15 minutes at room temperature. 5. One microliter of 4x detection reagent (0.04 ug/mL P. pyralis luciferase in 50 mM Tris-Acetate) was then added to the assay plates (column 2-48, rows 1-32) for a final assay volume of 4 uL. While 50 mM Tris-Acetate normalizing control was added to column 1, rows 1-32. 6. The assay plates were further incubated in the dark for 5 minutes at room temperature. 7. Luminescence signal was acquired via the ViewLux plate reader (PerkinElmer) using a clear emission filter and a 2 second exposure, 2x binning settings.
As to `COc1cc2c(cc1OC)[C@@H](c1ccc3c(c1)OCO3)C(C)C(C)C2=O` (stereo not given in full), the “activity change, negative = inhibition” value is -8.48%.

As for `CC(C)=CCC[C@]1(C)[C@H]2CC(=O)[C@@]3(CO3)[C@@H]1C2`, the “activity change, negative = inhibition” value is 2.14%.

Take `CC(C)=CCCC(C)(O)[C@H]1CC=C(C)C(O)C1` (stereo not given in full): the “activity change, negative = inhibition” value was 3.77%.

Consider `O=Cc1ccc2n1C[C@]1(C[C@H](O)[C@@H](CO)O1)OC2`, for which the “activity change, negative = inhibition” value is 0.428%.

As for `C[C@@]12CCC[C@@](C)(C(=O)OP(=O)(O)OC[C@H]3O[C@@H](n4cnc5c(N)ncnc54)[C@H](O)[C@@H]3O)[C@H]1C[C@@H](O)[C@@]13C[C@@H](CC[C@@H]21)[C@](C)(O)C3`, the “activity change, negative = inhibition” value was 2.27%.

In the case of `CCC(=O)N[C@@H](C[C@H](C)C(Cl)(Cl)Cl)C(=O)N1C(=O)C=C(OC)[C@@H]1C[C@H](C)CCl`, the “activity change, negative = inhibition” value is 0.203%.

Regarding `O[C@H]1C=C2[C@H]3CN(Cc4cc5c(cc43)OCO5)[C@H]2C[C@@H]1O`, the “activity change, negative = inhibition” value was -9.57%.

Consider `COc1c(O)cc2c(c1O)C(=O)c1c(coc1C)C2=O`, for which the “activity change, negative = inhibition” value was -4.93%.

As for `CC[C@H](C)[C@H]1NC(=O)[C@@H](NC(=O)C(C)C)[C@@H](C)OC(=O)[C@H](COC(=O)CNC(C)=O)NC(=O)[C@@H]([C@@H](C)O)NC(=O)[C@H](Cc2ccccc2)N(C)C(=O)[C@H](c2ccc(OC)cc2)NC1=O` (Isobutyryl-T[d(aIle)][Phg(4-OMe)][NMeF][d(aThr)]S([Gly-Ac]); ester 1-C), the “activity change, negative = inhibition” value is -5.6%.

With `CO[C@H]1[C@@H](OC(=O)/C(C)=C\[C@@H]2O[C@@H]2[C@H]2O[C@H]2C)[C@H](O)[C@H](OCC23C[C@@H]4[C@H](C)CC[C@H]4C4(C=O)CC2C=C(C(C)C)C34C(=O)O)O[C@@H]1C` (stereo not given in full), the “activity change, negative = inhibition” value was -5.83%.

Turning to `CO[C@H]1/C=C/CCCCC(=O)O[C@@H](/C(C)=C/[C@H](C)C(=O)C[C@H](O)CC2CC(=O)NC(=O)C2)[C@@H](C)C1`, the “activity change, negative = inhibition” value is -11.5%.

Turning to `C=C[C@]1(C)CC[C@@H]([C@H](C)C(=O)CC=C(C)C)O1`, the “activity change, negative = inhibition” value was -1.09%.

Regarding `Oc1ccc(C2Oc3cc(O)c4c(c3[C@@H]2c2cc(O)cc(O)c2)[C@H]2C(c3ccc(O)cc3)c3c(O)cc5c(c3[C@H]2C4c2ccc(O)cc2)[C@H](c2cc(O)cc(O)c2)C(c2ccc(O)cc2)O5)cc1` (stereo not given in full), the “activity change, negative = inhibition” value is 0.947%.

With `C=C1[C@@]2(C)CC3C4(C)CCC(O)C(C)(C)C4CCC3(C)[C@]1(C(=O)OC)C(=O)C(C)(O)C2=O` (stereo not given in full), the “activity change, negative = inhibition” value was -6.22%.

As for `COc1ccc2[nH]c3c(c2c1)CCN1C[C@H]2C[C@@H](OC(=O)c4cc(OC)c(OC)c(OC)c4)[C@H](OC)[C@@H](OC)[C@H]2C[C@H]31`, the “activity change, negative = inhibition” value was 5.31%.

On to `CCC(=O)N[C@@H](C[C@H](C)C(Cl)(Cl)Cl)C(=O)N1C(=O)C=C(OC)[C@@H]1CC(C)C`, for which the “activity change, negative = inhibition” value is -3.62%.

For the compound `C=CC(CCCCC)C1C(=O)NC(=O)C1C(=O)C1C(/C=C/C)C=CC2CC(C(=O)O)CC(C)C21` (stereo not given), the “activity change, negative = inhibition” value was -18%.

For `C/C(=C\[C@H](C)C(=O)C[C@H](O)CC1CC(=O)NC(=O)C1)[C@@H]1OC(=O)CCCC/C=C/[C@@H](O)C[C@@H]1C`, the “activity change, negative = inhibition” value is 0%.

Consider `CC(C)[C@@H]1CC(=O)c2coc3c2[C@H]1C[C@@H](C)C3=O`, for which the “activity change, negative = inhibition” value was 0.232%.

As to `C/C=C1/CN2C3CC1C1C=CC(=O)N4c5ccccc5[C@@]3(C[C@@H]2C2=C[C@H]3C5CC6N(CC[C@@]67c6ccccc6N(C2=O)[C@@H]37)C/C5=C/C)[C@H]14` (stereo not given in full), the “activity change, negative = inhibition” value is -0.474%.

Regarding `COc1cc(C2OCC3C(c4ccc(O)c(OC)c4)OCC23)ccc1O` (stereo not given), the activity change, negative = inhibition is 1.7% [at 11.5 µM].

As for `C/C(=C\[C@@H](C)CC/C=C/CC/C=C/C(=O)O)[C@H](O)[C@H](C)C(=O)CCCC1CC(=O)NC(=O)C1`, the “activity change, negative = inhibition” value is -8.08%.

As for `C/C1=C/[C@@H](C)[C@H](O)[C@@H](O)/C=C/CC/C=C/C(=O)O[C@@H]1[C@H](C)C(=O)/C=C/CC1CC(=O)NC(=O)C1`, the “activity change, negative = inhibition” value was -2.63%.

As to `C/C=C(/C)c1c(Cl)c(OC)c(C)c2c1Oc1c(Cl)c(O)c(Cl)c(C)c1C(=O)O2`, the “activity change, negative = inhibition” value is -9.36%.

For the compound `COC1C(C)OC(OCC23C[C@@H]4[C@H](C)CC[C@H]4C4(C=O)CC2C=C(C(C)C)C34C(=O)O)[C@@H](O)[C@H]1O` (stereo not given in full), the “activity change, negative = inhibition” value is -9.83%.

For `O=c1cc(-c2ccc(O)cc2)oc2cc(O)c([C@@H]3OC(CO)[C@H](O)[C@@H](O)[C@H]3O)c(O)c12` (stereo not given in full), the “activity change, negative = inhibition” value is -1.88%.

`O=C1CC(c2ccc(O)cc2)Oc2ccccc21` (stereo not given): the Potency is 5.44 µM (active).

In the case of `C/C=C1/C2=CCCN3C(=O)O[C@H]([C@H]1O)[C@H]23`, the “activity change, negative = inhibition” value was -3.6%.

As for `C=C1CCC2C(C)(C(=O)O)CCC(CC/C(C)=C/C(=O)NC(CCC(N)=O)C(=O)O)[C@@]2(C)C1` (stereo not given in full), the “activity change, negative = inhibition” value was -3.49%.

Consider `CC1(C)CC[C@]2(CO)CC[C@]3(C)C(=CCC4[C@@]5(C)CC[C@H](O)C(C)(C)C5CC[C@]43C)C2C1` (stereo not given in full), for which the “activity change, negative = inhibition” value is 2.63%.

Consider `COc1cc2c(cc1OC)[C@@H](c1ccc3c(c1)OCO3)C(C)[C@@H](C)C2=O` (stereo not given in full), for which the “activity change, negative = inhibition” value is 2.3%.

Turning to `C/C(=C\CC[C@@H](C)[C@H]1CC[C@]2(C)C3=CCC4C(C)(C)[C@@H](O)C[C@@H](O)[C@]4(C)C3[C@H](O)C[C@@]12C)CO` (stereo not given in full), the “activity change, negative = inhibition” value was 3.28%.

On to `C[n+]1cc2cc(C(N)=O)[nH]c3c(=N)c(Cl)c(N)c1c23`, for which the “activity change, negative = inhibition” value is -11%.

Regarding `CC(C)=CCC/C(C)=C/Cc1cc([C@@H]2CC(=O)c3c(cc(O)c(CC=C(C)C)c3O)O2)ccc1O`, the “activity change, negative = inhibition” value was -8.23%.

Turning to `C[C@@]12CCC[C@@](C)(C(=O)O)[C@H]1C[C@@H](O)[C@@]13C[C@@H](CC[C@@H]21)[C@](C)(O)C3`, the “activity change, negative = inhibition” value is 1.56%.

In the case of `C[C@H](CCC(O)C(C)(O)CO)[C@@]1(O)CC[C@@]2(C)C3=C(CC[C@@]21C)[C@@]1(C)CCC(OC(=O)CCC(=O)O)C(C)(C)[C@@H]1CC3` (stereo not given in full), the “activity change, negative = inhibition” value is 0.538%.

As to `C[C@@]12CCC[C@@](C)(C(=O)O)[C@H]1CC[C@@]13C[C@@H](CC[C@H]12)[C@](C)(O)C3`, the “activity change, negative = inhibition” value is 0.606%.

With `[C-]#[N+][C@@]12C(=O)[C@@H]3[C@@H](O[C@@]4(C(=O)N(C)c5cccc1c54)C3(C)C)C(=O)[C@@]2(C)C=C`, the “activity change, negative = inhibition” value was 0.102%.

Turning to `CC(=O)Oc1cc2c(c(OC(C)=O)c1C1CCc3cc(Cl)c(Cl)n31)C(=O)n1c-2cc(Cl)c1Cl` (stereo not given), the “activity change, negative = inhibition” value is -18.8%.

On to `C[C@]12CCC[C@](C)(C(=O)O)[C@@H]1CC[C@@]1(C)c3cocc3CC[C@H]21`, for which the “activity change, negative = inhibition” value is -6.61%.
